Experimental data: PubChem BioAssay (NCATS)
Records with an inconclusive call do not appear. A number with no mark means an inactive call. Calls of active or inactive are those of the source. Calls come from the whole dose curve; as a rule, active = well fitted inhibition curve with a large enough effect; inconclusive = small, poorly fitted or top-dose-only effect; inactive = flat fitted curve, though single readings scatter.

Test system: 7G8
Experiment: qHTS profiling for inhibitors of Plasmodium falciparum proliferation (AID 504749); note: nearly all actives have a fitted effect of over 60% in size;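 for activity, negative = inhibition: 0% = DMSO vehicle and full inhibition = artemisinin control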
Settings: P. falciparum in erythrocytes, SYBR Green DNA, 72 h; series mostly up to 28.7 µM; activity, negative = inhibition: at the top concentration
Procedure, shortened: (§1)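 Infected RBCs, 0.3% parasitemia/2.5% Hct final; cpd 72 h, 37 C, 5% CO2; lysis buffer with saponin/triton/SYBR Green I, o/n RT dark; FI 485/535; norm. to artemisinin (0.29 uM) and DMSO.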
Potency is the fitted concentration of half-maximal effect.

Structure (SMILES)	activity, negative = inhibition	Potency
O=C1NCC2(CCN(CCc3ccccc3)CC2)O1	-16.8%	
CC(=O)CCCCn1c(=O)c2c(ncn2C)n(C)c1=O	8.68% [at 12.8 µM]	
CC(=O)c1ccc(S(=O)(=O)NC(=O)NC2CCCCC2)cc1	-17.6%	
O=c1[nH]cnc2c1ncn2[C@H]1CC[C@@H](CO)O1		10 µM (active)
NCCS	-6.11%	
O=C(O)c1cc(-c2ccccc2)nc2ccccc12	-6.31%	
COc1ccccc1N1CCN(CCCNc2cc(=O)n(C)c(=O)n2C)CC1	-25.7%	
C[C@@H](O)[C@H]1C(=O)N2C(C(=O)O)=C(S[C@@H]3CN[C@H](C(=O)N(C)C)C3)[C@H](C)[C@H]12	-2.94%	
CN(C)CCC(c1ccccc1)c1ccccn1 (stereo not drawn)		5.62 µM (active)
CCCCC1C(=O)N(c2ccccc2)N(c2ccccc2)C1=O	-24.1%	
NC(N)=Nc1nc(CSCC/C(N)=N/S(N)(=O)=O)cs1	16.3%	
O=C(O)Cc1cccc2ccccc12	0.748%	
O=C1NC(=O)C(c2ccccc2)(c2ccccc2)N1	-3.33%	
O=C1Nc2ccc(Cl)cc2C(C#CC2CC2)(C(F)(F)F)O1 (stereo not drawn)		11.2 µM (active)
CCN(CC)CCOC(=O)c1ccc(N)cc1	-12.6% [at 12.8 µM]	
CCN1CCC[C@H]1CNC(=O)c1cc(S(N)(=O)=O)ccc1OC	-1.39%	
C[N+](C)(C)CCCCCC[N+](C)(C)C	13.8%	
CCN(CC)CCNC(=O)c1ccc(N)cc1	-17.8%	
O=C(NCCN1CCOCC1)c1ccc(Cl)cc1	-10.9%	
CC1(C)O[C@H]2C[C@@H]3[C@H]4CCC5=CC(=O)C=C[C@]5(C)[C@@]4(F)[C@@H](O)C[C@]3(C)[C@]2(C(=O)CO)O1		8.91 µM (active)
CCN(CC)C(=O)c1ccc(O)c(OC)c1		inactive
CCCNC(=O)NS(=O)(=O)c1ccc(Cl)cc1	-10.1%	

Test system: AA1029
Experiment: as above
Settings: P. falciparum in erythrocytes, SYBR Green DNA, 72 h; series mostly up to 28.7 µM; activity, negative = inhibition: at the top concentration
Procedure, shortened: as §1

Structure (SMILES)	activity, negative = inhibition	outcome
O=C1NCC2(CCN(CCc3ccccc3)CC2)O1	3.21%	
CC(=O)CCCCn1c(=O)c2c(ncn2C)n(C)c1=O	15.7% [at 12.8 µM]	
CCOC(=O)O[C@]1(C(=O)OCCl)CC[C@@H]2[C@H]3CCC4=CC(=O)C=C[C@]4(C)[C@@H]3[C@@H](O)C[C@@]21C	-0.915%	
CC(=O)c1ccc(S(=O)(=O)NC(=O)NC2CCCCC2)cc1	-2.86%	
O=c1[nH]cnc2c1ncn2[C@H]1CC[C@@H](CO)O1	-6.58%	
NCCS	3.86%	
O=C(O)c1cc(-c2ccccc2)nc2ccccc12	1.96%	
COc1ccccc1N1CCN(CCCNc2cc(=O)n(C)c(=O)n2C)CC1	-22.6%	
C[C@@H](O)[C@H]1C(=O)N2C(C(=O)O)=C(S[C@@H]3CN[C@H](C(=O)N(C)C)C3)[C@H](C)[C@H]12	1.48%	
NC(N)=Nc1nc(CSCC/C(N)=N/S(N)(=O)=O)cs1	2.94%	
O=C(O)Cc1cccc2ccccc12	7.79%	
O=C1NC(=O)C(c2ccccc2)(c2ccccc2)N1	-2.73%	
O=C1Nc2ccc(Cl)cc2C(C#CC2CC2)(C(F)(F)F)O1 (stereo not drawn)	8.55%	
CCN(CC)CCOC(=O)c1ccc(N)cc1	6.19% [at 12.8 µM]	
CCN1CCC[C@H]1CNC(=O)c1cc(S(N)(=O)=O)ccc1OC	3.53%	
C[N+](C)(C)CCCCCC[N+](C)(C)C	11.6%	
CCN(CC)CCNC(=O)c1ccc(N)cc1	11.7%	
O=C(NCCN1CCOCC1)c1ccc(Cl)cc1	2.54%	
CC1(C)O[C@H]2C[C@@H]3[C@H]4CCC5=CC(=O)C=C[C@]5(C)[C@@]4(F)[C@@H](O)C[C@]3(C)[C@]2(C(=O)CO)O1	-7.31%	
CCN(CC)C(=O)c1ccc(O)c(OC)c1		inactive
CCCNC(=O)NS(=O)(=O)c1ccc(Cl)cc1	7.22%	

Test system: AS120
Experiment: as above
Settings: P. falciparum in erythrocytes, SYBR Green DNA, 72 h; series mostly up to 28.7 µM; activity, negative = inhibition: at the top concentration
Procedure, shortened: as §1

Structure (SMILES)	activity, negative = inhibition	Potency
O=C1NCC2(CCN(CCc3ccccc3)CC2)O1	4.41%	
CC(=O)CCCCn1c(=O)c2c(ncn2C)n(C)c1=O	9.12% [at 12.8 µM]	
CCOC(=O)O[C@]1(C(=O)OCCl)CC[C@@H]2[C@H]3CCC4=CC(=O)C=C[C@]4(C)[C@@H]3[C@@H](O)C[C@@]21C	-9.24%	
CC(=O)c1ccc(S(=O)(=O)NC(=O)NC2CCCCC2)cc1	4.88%	
O=c1[nH]cnc2c1ncn2[C@H]1CC[C@@H](CO)O1	1.81%	
NCCS	7.38%	
O=C(O)c1cc(-c2ccccc2)nc2ccccc12	13%	
COc1ccccc1N1CCN(CCCNc2cc(=O)n(C)c(=O)n2C)CC1		inactive
C[C@@H](O)[C@H]1C(=O)N2C(C(=O)O)=C(S[C@@H]3CN[C@H](C(=O)N(C)C)C3)[C@H](C)[C@H]12	16.4%	
CN(C)CCC(c1ccccc1)c1ccccn1 (stereo not drawn)	14.1%	
NC(N)=Nc1nc(CSCC/C(N)=N/S(N)(=O)=O)cs1	-1.21%	
O=C(O)Cc1cccc2ccccc12	2.54%	
O=C1NC(=O)C(c2ccccc2)(c2ccccc2)N1	3.1%	
CCN(CC)CCOC(=O)c1ccc(N)cc1	11.5% [at 12.8 µM]	
CCN1CCC[C@H]1CNC(=O)c1cc(S(N)(=O)=O)ccc1OC	-0.567%	
C[N+](C)(C)CCCCCC[N+](C)(C)C	7.44%	
CCN(CC)CCNC(=O)c1ccc(N)cc1	0.6%	
O=C(NCCN1CCOCC1)c1ccc(Cl)cc1	6.46%	
CCN(CC)C(=O)c1ccc(O)c(OC)c1		inactive
CCCNC(=O)NS(=O)(=O)c1ccc(Cl)cc1	8.53%	
